Cardio protect = cardioprotection against H2O2-induced cell death, primary screen, uHTS, H9c2 cells, ATPLite luminescence. AID 588492, 2011. protection from H2O2 cell death, % at 20 µM. H9c2 cardiomyocytes, H2O2 injury protection, 2 h. hit rate 0.63% among 360,000;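 active = compounds giving at least 50% protection of heart cells from peroxide-induced death in the single-dose screen, raw or plate-pattern-corrected value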;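 note: 0% = DMSO wells with peroxide and 100% = DMSO wells without peroxide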
beta cell repl = inducers of MIN6 beta-cell proliferation, primary screen, ATP luminescence, uHTS; MIN6 cells proliferation, ATPlite luminescence, 48 h; cells starved in 0.2% serum; 100% = growth in 10% serum; proliferation, % at 10 µM; hit rate 0.29% among 330,000; AID 2380, 2010;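 active = compounds whose signal lies at least 3.5 SD above the mean of all wells on their plate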;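 note: 0% = DMSO-treated cells in low-serum medium and 100% = 10% serum control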
FAS TE block = FAS thioesterase domain inhibitors, primary screen, biochemical, fluorescence intensity, uHTS | inhibition, % at 15 µM | recombinant FAS-TE, OMFH fluorogenic substrate, fluorescence endpoint | hit rate 0.67% among 360,000 | Fatty acid synthase (Homo sapiens), P49327;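 active = compounds whose normalised, plate-corrected inhibition of enzyme fluorescence in the single-dose primary screen is 50% or more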;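 note: 0% = DMSO with enzyme and 100% = substrate without enzyme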
Target sequence (P49327 whole entry, looked up, the tested form may be a part): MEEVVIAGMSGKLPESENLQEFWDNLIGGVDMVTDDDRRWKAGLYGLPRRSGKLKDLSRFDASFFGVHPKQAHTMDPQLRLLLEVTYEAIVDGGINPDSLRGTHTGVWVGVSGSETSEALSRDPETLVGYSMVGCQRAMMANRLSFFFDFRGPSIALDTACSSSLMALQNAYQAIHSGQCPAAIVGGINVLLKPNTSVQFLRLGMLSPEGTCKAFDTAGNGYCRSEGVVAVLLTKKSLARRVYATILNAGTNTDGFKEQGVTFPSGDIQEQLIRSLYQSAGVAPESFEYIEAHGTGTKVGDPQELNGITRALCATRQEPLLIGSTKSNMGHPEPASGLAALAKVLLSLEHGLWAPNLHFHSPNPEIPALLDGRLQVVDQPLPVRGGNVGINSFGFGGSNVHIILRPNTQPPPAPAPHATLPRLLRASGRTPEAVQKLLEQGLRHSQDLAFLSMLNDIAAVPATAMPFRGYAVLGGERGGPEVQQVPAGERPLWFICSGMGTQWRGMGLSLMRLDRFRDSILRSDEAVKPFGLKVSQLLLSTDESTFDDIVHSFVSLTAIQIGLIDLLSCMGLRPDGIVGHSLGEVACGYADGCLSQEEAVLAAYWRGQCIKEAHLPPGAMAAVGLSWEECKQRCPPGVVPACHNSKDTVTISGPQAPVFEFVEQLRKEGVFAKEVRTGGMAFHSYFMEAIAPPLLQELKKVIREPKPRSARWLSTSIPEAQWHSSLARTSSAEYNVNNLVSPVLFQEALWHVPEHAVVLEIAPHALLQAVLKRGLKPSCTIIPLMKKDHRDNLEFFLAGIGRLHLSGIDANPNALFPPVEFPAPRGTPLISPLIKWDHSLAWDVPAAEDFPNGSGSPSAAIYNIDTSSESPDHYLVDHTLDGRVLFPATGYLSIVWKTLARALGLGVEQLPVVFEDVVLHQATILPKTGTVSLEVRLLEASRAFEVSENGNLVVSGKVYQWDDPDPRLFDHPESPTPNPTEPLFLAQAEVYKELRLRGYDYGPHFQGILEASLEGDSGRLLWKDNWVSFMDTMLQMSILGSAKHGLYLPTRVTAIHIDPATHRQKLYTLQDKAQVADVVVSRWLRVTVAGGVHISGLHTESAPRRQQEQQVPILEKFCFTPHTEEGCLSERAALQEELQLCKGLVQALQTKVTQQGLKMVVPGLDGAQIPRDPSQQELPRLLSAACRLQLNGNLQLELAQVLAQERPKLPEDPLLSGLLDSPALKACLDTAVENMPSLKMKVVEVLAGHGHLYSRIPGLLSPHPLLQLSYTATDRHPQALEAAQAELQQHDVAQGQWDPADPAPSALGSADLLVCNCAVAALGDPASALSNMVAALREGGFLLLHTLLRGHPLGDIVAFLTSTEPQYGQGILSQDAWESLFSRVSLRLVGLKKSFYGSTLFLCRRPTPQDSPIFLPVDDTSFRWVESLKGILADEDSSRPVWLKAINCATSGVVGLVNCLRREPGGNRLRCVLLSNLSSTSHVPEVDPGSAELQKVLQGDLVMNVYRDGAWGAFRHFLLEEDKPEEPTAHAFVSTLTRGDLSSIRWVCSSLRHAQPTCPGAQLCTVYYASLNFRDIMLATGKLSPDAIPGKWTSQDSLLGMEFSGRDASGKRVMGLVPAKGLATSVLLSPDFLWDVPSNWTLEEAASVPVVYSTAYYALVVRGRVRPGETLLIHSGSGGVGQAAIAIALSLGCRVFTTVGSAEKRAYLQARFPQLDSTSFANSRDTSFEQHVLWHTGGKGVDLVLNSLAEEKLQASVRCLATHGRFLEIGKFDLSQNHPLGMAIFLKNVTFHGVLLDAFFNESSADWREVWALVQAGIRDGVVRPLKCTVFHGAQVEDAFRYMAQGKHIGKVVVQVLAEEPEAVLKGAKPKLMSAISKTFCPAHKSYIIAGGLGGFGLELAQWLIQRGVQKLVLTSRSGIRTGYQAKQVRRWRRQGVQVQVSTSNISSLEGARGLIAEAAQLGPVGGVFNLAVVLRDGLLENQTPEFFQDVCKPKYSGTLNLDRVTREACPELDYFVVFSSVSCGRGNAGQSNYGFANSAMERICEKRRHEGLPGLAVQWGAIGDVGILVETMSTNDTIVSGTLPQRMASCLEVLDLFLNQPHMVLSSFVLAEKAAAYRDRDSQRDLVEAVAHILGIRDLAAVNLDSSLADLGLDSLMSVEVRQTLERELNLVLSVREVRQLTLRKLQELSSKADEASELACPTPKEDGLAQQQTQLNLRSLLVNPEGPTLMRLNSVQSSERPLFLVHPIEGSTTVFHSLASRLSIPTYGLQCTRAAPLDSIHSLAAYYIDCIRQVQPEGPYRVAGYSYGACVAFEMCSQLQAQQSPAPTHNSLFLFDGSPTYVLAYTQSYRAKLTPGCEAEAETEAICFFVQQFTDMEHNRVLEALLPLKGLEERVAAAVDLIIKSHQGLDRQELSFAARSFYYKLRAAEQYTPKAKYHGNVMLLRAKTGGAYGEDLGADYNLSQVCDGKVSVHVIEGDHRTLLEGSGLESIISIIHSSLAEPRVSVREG
Calpain2 inh = inhibitors of pig calpain II, primary screen, biochemical, fluorogenic peptide substrate, 1536-well | purified calpain II, 30 min | inhibition, % at 16 µM | hit rate 0.37% among 220,000;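 active = inhibition above about 50%, limit read from the data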
aDG glyco up = activators of alpha-DG glycosylation, primary screen, uHTS, Pro5-aDG cells, AlphaScreen. alpha-DG glycosylation AlphaScreen (IIH6); 0% Pro5, 100% B10-LARGE cell signal. AID 624168, 2012. activation, % at 10 µM. hit rate 0.22% among 360,000;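 active = activation of at least 8% versus controls, or a plate z-score of at least 8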;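 note: Pro5 are CHO cells carrying HIG-tagged alpha-DG that lacks glycosylation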
H9c2 TAG inh = inhibitors of triacylglycerol accumulation, primary screen, cell-based, uHTS, fluorescence, H9c2. H9c2 cells, Nile Red lipid (TAG) fluorescence; cells loaded with 200 µM oleic acid. inhibition, % at 12.5 µM. hit rate 0.66% among 230,000. AID 651582, 2012;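 active = pattern-corrected inhibition of lipid staining of at least 50% with the nuclear-stain viability signal not falling by more than 50%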;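 note: 0% = DMSO wells and 100% = triacsin C control wells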
aDG conf = alpha-DG glycosylation enhancers, retest, confirmation, single concentration, Pro5-aDG cells; shares compounds with aDG glyco up; IIH6 AlphaLISA; scaled to LARGE-overexpressing B10 cells as 100%; activation, % at 10 µM (by protocol); hit rate 17% among 600;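 active = activation of at least 7% in one or more replicates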;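 note: cells exposed to compound for two days before detection; 0% = DMSO-treated Pro5 cells and 100% = DMSO-treated B10-LARGE cells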
* marks the source's active call; other numbers are inactive results; i = inactive; nt = not tested or not shown. In the library only some 2.3% were active in any assay of this set; here they are far more common.

SMILES	Cardio protect	beta cell repl	FAS TE block	Calpain2 inh	aDG glyco up	H9c2 TAG inh	aDG conf
Cc1cc(Cl)c(C(=O)Nc2cccc(C(F)(F)F)c2)c(C)n1	11	-1	-4	nt	0	nt	nt
CCC1CCCCN1C(=O)CCC(=O)Nc1nnc(C(F)(F)F)s1 (centres undefined)	-2	-2	-1	nt	0	nt	nt
CCN(CC(=O)Nc1ccc(NC(C)=O)cc1)C(=O)c1c(C)nn(Cc2ccc(C)cc2)c1Cl	-2	nt	-6	nt	0	-21	nt
CCC1CCCN1Cn1cnc2c([nH]c3ccc(OC)cc32)c1=O (centres undefined)	6	-1	-5	-387	3.8*	nt	1
O=c1[nH]c(COc2ccc(Cl)cc2Br)nc2ccccc12	-3	-3	8	nt	0	-9	nt
CC(C)n1cc(/C=C2\NC(=O)N(c3cccc(Cl)c3)C2=O)c2ccccc21	-2	-4	20	14	0	nt	nt
O=C(C(=O)N1CCN(C(=O)OCc2ccccc2)CC1)c1cccs1	nt	nt	nt	nt	0	nt	nt
CCOc1ccc(C(=O)Nc2nc3ccccc3[nH]2)cc1OCC	-23	-6	-10	2	7.9*	10	1
O=C1C(=O)N(CCS(=O)(=O)c2ccccc2)c2ccc(F)cc21	-2	-2	-2	nt	7.6*	nt	5.4*
C[C@@H]1CN([C@H](C)CO)C(=O)c2c(c3ccccc3n2C)-c2ccccc2CO[C@H]1CN(C)Cc1ccccc1	-10	nt	21	nt	2	34	nt
O=C1C(=O)N(CNc2cccnc2)c2ccccc21	3	-3	-7	8	0	2	nt
Cc1ccnc(Nc2nc(-c3ccc(O)cc3)cs2)c1	-14	-1	6	nt	0	13	nt
O=C1C2CCCN2C(=S)N1c1ccc(Cl)cc1 (centres undefined)	5	0	0	nt	0	nt	nt
COc1ccc2nc(SCC(=O)NC3CCCCC3C)[nH]c2c1 (centres undefined)	-9	-3	1	nt	0	-17	nt
O=C(CN1C2=NCCCN2c2ccccc21)c1ccc([N+](=O)[O-])cc1	-3	-1	-5	-2	7.5*	-4	1
CCOc1ccc2nc(NC(=O)CSC3=NCCS3)sc2c1	-20	-3	-38	10	3.4*	nt	-1
C[C@H](CO)N1C[C@H](C)[C@@H](CN(C)S(=O)(=O)c2cccs2)Oc2ccc(NC(=O)Nc3ccc4c(c3)OCO4)cc2C1=O	11	0	4	nt	0	2	nt
N#Cc1ccccc1C[C@H](N)C(=O)NC[C@H]1O[C@@H](n2ccc(N)nc2=O)[C@H](O)[C@@H]1O	-3	nt	-10	nt	0	11	nt
CC(C)NC(=O)N(C)C[C@H]1Oc2ccc(NS(=O)(=O)c3cn(C)cn3)cc2C(=O)N([C@H](C)CO)C[C@@H]1C	8	-1	-8	nt	9.3*	-13	2
CCCn1c(=N)n(CC(=O)c2ccc(Cl)cc2)c2ccccc21	-13	-3	0	nt	3.8*	6	6.0*
C=CCN1/C(=C2/SC(=S)N(C)C2=O)Sc2ccccc21	nt	-2	nt	nt	nt	nt	nt
COc1ccc(CNCCC(c2ccccc2)c2ccc3c(c2)OCO3)cc1 (centres undefined)	-14	-4	0	-10	3.9*	nt	1
Cn1c(SCc2cccc([N+](=O)[O-])c2)nc2ccccc2c1=O	-20	-8	43	nt	2.6*	-9	0
Cc1ccc2nc(-c3ccc(F)cc3)c(CC3CCCCC3)n2c1	nt	nt	15	nt	8.8*	nt	0
CC1(C)CC(=O)C(C=Nc2cc(C(=O)c3ccccc3)ccc2N)=C(O)C1	17	-1	4	20	0	5	nt
SMILES	Cardio protect	beta cell repl	FAS TE block	Calpain2 inh	aDG glyco up	H9c2 TAG inh	aDG conf
O=C(Nc1ccc(Br)cc1)c1ccc(F)c(S(=O)(=O)N2CCN(c3ccccn3)CC2)c1	-30	-3	16	-20	8.5*	-1	2
O=C(CSc1nnc(Cn2nnc3ccccc32)o1)N(Cc1ccc(Cl)cc1)c1ccccc1	-20	-7	20	23	6.4*	-60	0
COc1ccc(/C=C/C(=O)NNC(=O)C(C)Oc2ccccc2F)cc1OC (centres undefined)	5	5	-4	nt	0	-3	nt
CCCCOP(=O)(OCCCC)C1(NS(=O)(=O)c2ccccc2)C=CC(=O)c2ccccc21 (centres undefined)	-12	-6	6	28	5.9*	-9	1
CCOC(=O)CN(C(=O)CSc1nnc(CNc2ccc(F)cc2)n1CC)c1ccc(F)cc1	3	-1	-15	-16	5.2*	27	0
CN(C)c1cccc(C(=O)N2CCCC(CCC(=O)NCc3ccccc3F)C2)c1 (centres undefined)	3	-2	-3	nt	0	nt	nt
O=C(O)CSc1nnc(-c2ccccc2O)n1Cc1ccccc1	6	0	-9	-20	83*	-7	0
COc1ccccc1C(=O)C1CCCN(C(=O)C2=CC(=O)CC(C)(C)O2)C1 (centres undefined)	2	0	-2	nt	0	nt	nt
COc1cccc(Nc2nc(N)c([N+](=O)[O-])c(N3CCOCC3)n2)c1	18	-2	2	nt	0	nt	nt
Cc1cccn2c(=O)c(/C=C(\C#N)C(=O)NCc3ccco3)c(N3CCCCC3)nc12	12	3	37	-17	0	nt	nt
CN1CC2(Cc3c1ccc1ccccc31)C(=O)OC(C)(C)OC2=O	-1	-2	46	i	6.4*	-11	-1
Cc1ccc2c(c1)NC(=O)C(CC(=O)NCCCN1CCN(c3cc(Cl)ccc3C)CC1)O2 (centres undefined)	5	-6	6	-25	14*	12	0
COc1ccc(CN2CCC(C(=O)Nc3ccc(Oc4cccnc4)cc3)CC2)c(C)c1C	-8	-7	-1	nt	2.2*	nt	4.7*
CCn1c(C)nc2cc(S(=O)(=O)C(F)(F)C(F)C(F)(F)F)ccc21 (centres undefined)	-16	-4	-3	90*	4.4*	nt	0
Cc1cc(OCc2nc(-c3cccs3)no2)cc(C)c1Cl	-3	-5	28	15	7.7*	-8	0
C[C@@H](NC(=O)[C@@H]1CCCN1C(=O)[C@@H]1CCCN1C(=O)c1cccc2ccccc12)c1ccccc1	nt	nt	-9	nt	0	nt	nt
N#CCC(=O)Nc1ccc(C(=O)OCC(=O)N=c2sccn2Cc2ccccc2Cl)cc1	-10	-6	0	nt	5.4*	6	1
Cc1ccc(NC(=S)NCCc2ccccc2)nc1	-11	6	9	16	2	7	nt
Cc1cccc(/C=C2/Sc3ccc(C(=O)NCCN4CCCC4)cc3NC2=O)c1	-10	-8	-2	nt	8.2*	nt	7.8*
